Assay results published in PubChem BioAssay (EPA / NIEHS).
Inconclusive results are not listed. The source made the active and inactive calls. Rule for the calls, unless noted: active = hit-call score of the fitted dose curve at least 0.9, where 1 is the maximum; inactive = score below 0.9.

Experiments:
[1] = target: Glucocorticoid receptor (Homo sapiens) (UniProt P04150); assay: ATG_GR_TRANS: Attagene TRANS-FACTORIAL HepG2 Assay for human Glucocorticoid Receptor (GR) (AID 2282978; active = hit-call score of the fitted dose curve at least 0.9, where 1 is the maximum;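 note: activators score as hits since higher reporter transcript over DMSO is fitted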); settings: HepG2 Attagene TRANS GR reporter, mRNA transcription
Outline: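 In this trans-factorial format, exogenous NR-GAL4 chimeric proteins in transfected HepG2 cells regulate GAL4-UAS reporter transcription. After 24 h treatment, reporter mRNA induction relative to DMSO is read by RT-PCR and capillary electrophoresis.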

[2] = target: Bile acid receptor (Homo sapiens) (UniProt Q96RI1); assay: ATG_FXR_TRANS: Attagene TRANS-FACTORIAL HepG2 Assay for Farnesoid X Receptor (FXR) (AID 2282979; active = hit-call score of the fitted dose curve at least 0.9, where 1 is the maximum;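 note: hits raise reporter mRNA above DMSO so AC50 marks FXR activation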); settings: HepG2 Attagene TRANS FXR-GAL4 reporter transcription
Outline: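 HepG2 cells transiently transfected with reporter constructs in which a chimeric FXR-GAL4 protein drives a GAL4-UAS reporter; 24 h compound exposure. Reporter mRNA measured by RT-PCR, FAM labelling, HpaI digestion and capillary electrophoresis; gain-of-signal versus DMSO.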

[3] = target: Oxysterols receptor LXR-alpha (Homo sapiens) (UniProt Q13133); assay: ATG_LXRa_TRANS: Attagene TRANS-FACTORIAL HepG2 Assay for human Liver X Receptor alpha (LXRa) (AID 2282980; active = hit-call score of the fitted dose curve at least 0.9, where 1 is the maximum); settings: HepG2 Attagene TRANS reporter, LXRa transactivation
Outline: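 HepG2 cells were transiently transfected with multiplexed reporter units driven by chimeric LXRa–GAL4 fusion proteins, then dosed for 24 h. Reporter mRNA was quantified by RT-PCR, fluorescent labelling and capillary electrophoresis; gain of signal fitted against DMSO baseline.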

[4] = target: Oxysterols receptor LXR-beta (Homo sapiens) (UniProt P55055); assay: ATG_LXRb_TRANS: Attagene TRANS-FACTORIAL HepG2 Assay for human Liver X Receptor beta (LXRb) (AID 2282981; active = hit-call score of the fitted dose curve at least 0.9, where 1 is the maximum); settings: HepG2 Attagene TRANS GAL4-LXRb reporter, mRNA
Outline: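 After 24 h of chemical treatment, transfected HepG2 cells yield total RNA; reporter cDNA is PCR-amplified, FAM-labelled, HpaI-cut and run on capillary electrophoresis. Signal reflects chimeric LXRb-Gal4 activity on GAL4-UAS reporters.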

[5] = ATG_M_32_TRANS: Attagene TRANS-FACTORIAL HepG2 Assay for M32 Transcription Factor (Internal Marker) (AID 2282984; active = hit-call score of the fitted dose curve at least 0.9, where 1 is the maximum;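 note: transcript level of a background control reporter unit measured by RT-PCR and capillary electrophoresis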); settings: HepG2 Attagene TRANS M32 internal marker reporter
Outline: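 Cell-based TRANS-format assay in HepG2: exogenous chimeric GAL4 reporter units transiently expressed, compounds applied 24 h. Reporter mRNA detected by RT-PCR plus capillary electrophoresis; this readout is an internal background marker.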

[6] = target: Transcriptional activator Myb (Homo sapiens) (UniProt P10242); assay: ATG_Myb_CIS: Attagene CIS-FACTORIAL HepG2 Assay for human Myeloblastosis (Myb) Proto-Oncogene Transcription Factor (AID 2282986); settings: HepG2 Attagene CIS-FACTORIAL Myb reporter transcription; actives raise or lower the signal
Outline: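 Steps: transfect HepG2 with cis-regulated reporter units; dose with chemical for 24 h; isolate RNA, reverse-transcribe, PCR-amplify and FAM-label reporter sequences; digest with HpaI; resolve by capillary electrophoresis. Activity fitted in both directions relative to DMSO.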

[7] = target: Nuclear respiratory factor 1 (Homo sapiens) (UniProt Q16656); assay: ATG_NRF1_CIS: Attagene CIS-FACTORIAL HepG2 Assay for human Nuclear Respiratory Factor 1 (NRF1) Orphan Gene (AID 2282987); settings: HepG2 NRF1 cis-element reporter, Attagene multiplex; actives raise or lower the signal
Outline: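 Fluorescence intensity of labelled reporter cDNA fragments, resolved by capillary electrophoresis, served as readout for NRF1 cis-element activity. Transiently transfected HepG2 cells were dosed for 24 hours; activity in either direction was fitted against DMSO negative control.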

[8] = ATG_NFI_CIS: Attagene CIS-FACTORIAL HepG2 Assay for human Nuclear Factor I (NFI) (AID 2282989); settings: HepG2 cis-regulatory reporter, NFI response element transcription; actives raise or lower the signal
Outline: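 HepG2 cells transiently transfected with cis-element-driven multiplexed reporter transcription units, dosed for 24 h. Reporter mRNA quantified by RT-PCR, fluorescent labelling, HpaI digestion and capillary electrophoresis; bidirectional fit versus DMSO baseline.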

[9] = target: Myc proto-oncogene protein (Homo sapiens) (UniProt P01106); assay: ATG_Myc_CIS: Attagene CIS-FACTORIAL HepG2 Assay for human Myelocytomatosis (Myc) Proto-Oncogene Transcription Factor (AID 2282990); settings: HepG2, Attagene cis-reporter transcription factor activity; actives raise or lower the signal
Outline: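 HepG2, transient MRTU transfection (cis promoters, endogenous TFs); 24 h dosing; TriZol RNA → oligo(dT) RT → PCR → 6-FAM primer extension → HpaI cut → CE. Bidirectional fit vs DMSO.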

[10] = ATG_NF_kB_CIS: Attagene CIS-FACTORIAL HepG2 Assay for human Nuclear Factor Kappa B (NF-kB) (AID 2282991); settings: HepG2 Attagene cis-factorial NF-kB reporter mRNA; actives raise or lower the signal
Outline: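 Endogenous transcription factor activity in HepG2 was captured via cis-regulated reporter constructs; after 24 h dosing, reporter mRNA was reverse-transcribed, amplified, fluorescently labelled and sized by capillary electrophoresis, with activity fitted bidirectionally relative to DMSO.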

[11] = ATG_NRF2_ARE_CIS: Attagene CIS-FACTORIAL HepG2 Assay for human Nuclear Factor Erythroid 2 Related Factor 2 (NFR2) response to Antioxidant Response Elements (ARE) (AID 2282992); settings: HepG2 Attagene ARE/NRF2 reporter, transcription factor activity; actives raise or lower the signal;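 for AC50: reporter mRNA level measured by RT-PCR and capillary electrophoresis fluorescence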
Outline: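 Endogenous transcription factor activity in human liver HepG2 cells is tracked via a cis-element-driven reporter within a multiplexed set. mRNA induction is read by RT-PCR and capillary electrophoresis after 24 h, with DMSO as baseline.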

[12] = ATG_Oct_MLP_CIS: Attagene CIS-FACTORIAL HepG2 Assay for human Octamer-Binding Transcription Factor (Oct) (AID 2282993); settings: HepG2 Attagene cis-factorial Oct reporter, mRNA; actives raise or lower the signal
Outline: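 HepG2 cells transiently transfected with cis-promoter-driven multiplexed reporter transcription units, dosed for 24 h. Reporter mRNA quantified by RT-PCR, fluorescent labelling, HpaI digestion and capillary electrophoresis; bidirectional fits versus DMSO baseline.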

[13] = target: Cellular tumor antigen p53 (Homo sapiens) (UniProt P04637); assay: ATG_p53_CIS: Attagene CIS-FACTORIAL HepG2 Assay for human p53 Transcription Factor (AID 2282994); settings: HepG2 p53 cis-element reporter, Attagene mRNA; actives raise or lower the signal
Outline: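 Steps: transfect HepG2 with multiplexed cis reporter constructs; dose chemicals 24 h; extract RNA, reverse-transcribe, PCR-amplify reporter sequences; FAM-label, HpaI-digest, resolve fragments by CE. Activity fitted both directions relative to DMSO.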

[14] = target: Nuclear receptor subfamily 4 group A member 2 (Homo sapiens) (UniProt P43354); assay: ATG_NURR1_TRANS: Attagene TRANS-FACTORIAL HepG2 Assay for human Nuclear Receptor Related Protein 1 (NURR1) (AID 2282985; active = hit-call score of the fitted dose curve at least 0.9, where 1 is the maximum); settings: HepG2 Attagene TRANS reporter, mRNA readout
Outline: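 Measures transcriptional activation by an exogenous NR-Gal4 chimera in transfected HepG2 liver cells. After 24 h, reporter RNA is reverse-transcribed, amplified and resolved by capillary electrophoresis; DMSO defines baseline.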

[15] = BSK_3C_TissueFactor: BioMAP Diversity Plus: 3C Assay for Tissue Factor Biomarker Activity (AID 2282997); settings: BioMAP 3C HUVEC, tissue factor biomarker readout; actives raise or lower the signal
Outline: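 Readout: Tissue Factor ELISA. Cells: human primary umbilical vein endothelium. Time: 24 h after dosing. Analysis: bidirectional fit, DMSO baseline.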

[16] = BSK_3C_uPAR: BioMAP Diversity Plus: 3C Assay for Urokinase-type plasminogen activator receptor (uPAR) Biomarker Activity (AID 2282998); settings: BioMAP 3C HUVEC, uPAR biomarker ELISA; actives raise or lower the signal
Outline: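 Human umbilical vein endothelial primary cells were exposed to test chemical for 24 h. Cell-surface uPAR was then quantified by ELISA, and responses were fitted bidirectionally against DMSO as negative control and baseline.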

[17] = BSK_3C_VCAM1: BioMAP Diversity Plus: 3C Assay for Vascular cell adhesion molecule 1 (VCAM1) Biomarker Activity (AID 2282999); settings: BioMAP 3C HUVEC, VCAM1 ELISA, cytokine-stimulated; actives raise or lower the signal
Outline: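 Activity fitted in both directions relative to DMSO, with ELISA measurement of the surface marker on primary HUVEC (3C) at 24 h post-treatment; parallel SRB staining (0.1% SRB, TCA-fixed, 560 nm) flagged overt cytotoxicity.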

[18] = ATG_M_06_TRANS: Attagene TRANS-FACTORIAL HepG2 Assay for M06 Transcription Factor (Internal Marker) (AID 2282983; active = hit-call score of the fitted dose curve at least 0.9, where 1 is the maximum;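 note: reporter transcript level by RT-PCR then capillary electrophoresis fluorescence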); settings: HepG2 Attagene TRANS M06 internal marker reporter
Outline: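 In this multiplexed HepG2 system, compounds are incubated 24 h with cells carrying GAL4-UAS reporter units. Reporter RNA is amplified and resolved by capillary electrophoresis, and induction is scored against DMSO.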

[19] = target: Hepatocyte nuclear factor 4-alpha (Homo sapiens) (UniProt P41235); assay: ATG_HNF4a_TRANS: Attagene TRANS-FACTORIAL HepG2 Assay for human Hepatocyte Nuclear Factor 4 alpha (HNF4a) (AID 2282982; active = hit-call score of the fitted dose curve at least 0.9, where 1 is the maximum); settings: HepG2 HNF4a transactivation reporter, mRNA readout
Outline: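 Multiplexed reporter assay: transfected HepG2, 24 h exposure, total RNA → oligo(dT) RT → PCR → 6-FAM extension → HpaI digest → CE fluorescence. DMSO = negative control.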

Measured: AC50

Chain of Bile acid receptor (Homo sapiens) (Q96RI1 whole entry, looked up, the tested form may be a part): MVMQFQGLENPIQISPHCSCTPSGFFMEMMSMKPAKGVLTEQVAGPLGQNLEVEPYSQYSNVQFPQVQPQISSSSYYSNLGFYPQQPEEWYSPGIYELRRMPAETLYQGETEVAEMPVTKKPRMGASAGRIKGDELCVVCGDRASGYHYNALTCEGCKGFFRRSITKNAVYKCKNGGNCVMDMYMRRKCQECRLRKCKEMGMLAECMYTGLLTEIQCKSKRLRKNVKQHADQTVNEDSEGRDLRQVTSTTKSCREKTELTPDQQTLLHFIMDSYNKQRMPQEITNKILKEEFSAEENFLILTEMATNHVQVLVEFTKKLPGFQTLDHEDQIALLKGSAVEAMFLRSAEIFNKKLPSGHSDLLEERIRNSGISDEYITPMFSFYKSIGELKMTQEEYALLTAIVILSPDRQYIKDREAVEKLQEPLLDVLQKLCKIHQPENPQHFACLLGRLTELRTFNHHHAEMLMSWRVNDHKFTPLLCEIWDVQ
Chain of Glucocorticoid receptor (Homo sapiens) (P04150 whole entry, looked up, the tested form may be a part): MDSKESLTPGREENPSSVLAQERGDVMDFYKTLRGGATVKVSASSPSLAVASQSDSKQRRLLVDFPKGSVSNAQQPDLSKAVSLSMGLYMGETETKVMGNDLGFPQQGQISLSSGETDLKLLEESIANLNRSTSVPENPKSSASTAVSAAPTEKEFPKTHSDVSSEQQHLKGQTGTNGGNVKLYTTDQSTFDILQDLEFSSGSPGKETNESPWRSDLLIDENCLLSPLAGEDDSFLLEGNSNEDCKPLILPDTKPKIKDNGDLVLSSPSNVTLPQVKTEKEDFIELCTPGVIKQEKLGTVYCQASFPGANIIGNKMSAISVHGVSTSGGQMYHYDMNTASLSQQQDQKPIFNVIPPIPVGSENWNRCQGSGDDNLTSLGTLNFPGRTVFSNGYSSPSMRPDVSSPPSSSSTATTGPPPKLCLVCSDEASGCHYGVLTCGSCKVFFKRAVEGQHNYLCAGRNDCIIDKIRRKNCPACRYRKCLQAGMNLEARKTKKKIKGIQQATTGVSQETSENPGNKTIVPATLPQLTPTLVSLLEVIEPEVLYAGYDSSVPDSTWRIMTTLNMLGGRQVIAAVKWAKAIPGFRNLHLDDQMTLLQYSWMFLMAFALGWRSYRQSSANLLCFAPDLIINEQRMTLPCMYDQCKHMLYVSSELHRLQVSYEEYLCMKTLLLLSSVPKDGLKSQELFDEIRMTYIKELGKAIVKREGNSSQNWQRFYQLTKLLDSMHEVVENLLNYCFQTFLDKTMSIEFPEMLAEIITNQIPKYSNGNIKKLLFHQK
Chain of Transcriptional activator Myb (Homo sapiens) (P10242 whole entry, looked up): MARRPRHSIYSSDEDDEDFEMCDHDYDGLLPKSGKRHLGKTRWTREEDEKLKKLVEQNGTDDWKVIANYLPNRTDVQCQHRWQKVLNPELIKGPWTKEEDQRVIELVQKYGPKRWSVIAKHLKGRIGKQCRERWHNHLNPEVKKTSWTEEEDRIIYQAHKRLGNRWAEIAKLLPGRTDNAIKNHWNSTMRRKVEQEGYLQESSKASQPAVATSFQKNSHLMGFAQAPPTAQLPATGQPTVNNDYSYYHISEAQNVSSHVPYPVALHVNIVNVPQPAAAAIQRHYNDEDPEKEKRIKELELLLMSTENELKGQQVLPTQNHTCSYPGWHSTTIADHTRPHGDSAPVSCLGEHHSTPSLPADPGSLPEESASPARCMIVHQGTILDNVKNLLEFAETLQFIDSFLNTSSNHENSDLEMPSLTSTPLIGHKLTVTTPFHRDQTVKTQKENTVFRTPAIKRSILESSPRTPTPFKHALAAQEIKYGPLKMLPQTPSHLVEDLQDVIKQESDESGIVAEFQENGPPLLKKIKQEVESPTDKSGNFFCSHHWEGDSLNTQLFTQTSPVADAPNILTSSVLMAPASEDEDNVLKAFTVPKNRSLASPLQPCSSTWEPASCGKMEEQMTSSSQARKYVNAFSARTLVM
Chain of Hepatocyte nuclear factor 4-alpha (Homo sapiens) (P41235 whole entry, looked up): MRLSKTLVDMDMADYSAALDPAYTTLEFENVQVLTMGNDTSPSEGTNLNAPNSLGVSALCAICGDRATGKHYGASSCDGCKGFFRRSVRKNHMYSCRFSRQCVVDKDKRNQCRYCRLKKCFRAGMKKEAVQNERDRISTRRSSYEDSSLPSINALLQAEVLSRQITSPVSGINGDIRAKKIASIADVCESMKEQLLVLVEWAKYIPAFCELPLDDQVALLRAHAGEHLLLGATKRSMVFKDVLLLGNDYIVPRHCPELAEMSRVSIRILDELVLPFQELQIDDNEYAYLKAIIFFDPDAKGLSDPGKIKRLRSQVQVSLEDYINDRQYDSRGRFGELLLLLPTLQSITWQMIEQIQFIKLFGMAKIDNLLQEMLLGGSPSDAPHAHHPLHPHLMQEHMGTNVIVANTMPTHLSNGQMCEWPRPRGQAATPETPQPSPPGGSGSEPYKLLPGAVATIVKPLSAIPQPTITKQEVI
Chain of Oxysterols receptor LXR-alpha (Homo sapiens) (Q13133 whole entry, looked up, the tested form may be a part): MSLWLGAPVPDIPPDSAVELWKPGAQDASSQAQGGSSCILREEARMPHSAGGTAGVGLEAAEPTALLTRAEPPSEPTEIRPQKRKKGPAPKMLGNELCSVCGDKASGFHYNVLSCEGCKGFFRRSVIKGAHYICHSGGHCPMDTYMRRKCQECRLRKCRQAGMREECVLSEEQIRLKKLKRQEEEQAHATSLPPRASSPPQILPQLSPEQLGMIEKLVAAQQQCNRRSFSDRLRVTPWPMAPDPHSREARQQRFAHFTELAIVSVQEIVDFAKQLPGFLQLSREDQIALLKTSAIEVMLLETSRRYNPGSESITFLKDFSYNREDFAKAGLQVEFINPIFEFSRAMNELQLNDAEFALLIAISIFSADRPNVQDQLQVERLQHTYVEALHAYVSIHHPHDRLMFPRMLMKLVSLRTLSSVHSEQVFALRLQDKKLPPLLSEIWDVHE
Chain of Nuclear receptor subfamily 4 group A member 2 (Homo sapiens) (P43354 whole entry, looked up, the tested form may be a part): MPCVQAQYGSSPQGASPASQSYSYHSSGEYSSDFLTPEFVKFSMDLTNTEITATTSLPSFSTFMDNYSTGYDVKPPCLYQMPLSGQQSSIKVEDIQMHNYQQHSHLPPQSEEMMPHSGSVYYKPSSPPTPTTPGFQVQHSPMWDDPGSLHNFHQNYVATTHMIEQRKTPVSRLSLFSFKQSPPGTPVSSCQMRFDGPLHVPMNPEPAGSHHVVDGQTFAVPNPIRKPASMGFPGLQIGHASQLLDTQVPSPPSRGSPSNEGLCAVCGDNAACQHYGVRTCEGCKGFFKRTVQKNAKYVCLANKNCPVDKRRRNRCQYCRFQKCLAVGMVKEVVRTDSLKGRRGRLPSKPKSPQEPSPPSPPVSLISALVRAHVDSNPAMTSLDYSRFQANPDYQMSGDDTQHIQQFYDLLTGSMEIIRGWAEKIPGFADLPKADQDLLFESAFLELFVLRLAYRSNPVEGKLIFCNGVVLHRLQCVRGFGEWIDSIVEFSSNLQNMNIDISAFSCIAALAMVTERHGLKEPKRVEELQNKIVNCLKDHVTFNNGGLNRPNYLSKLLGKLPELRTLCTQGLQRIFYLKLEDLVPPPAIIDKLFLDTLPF
Chain of Cellular tumor antigen p53 (Homo sapiens) (P04637 whole entry, looked up, the tested form may be a part): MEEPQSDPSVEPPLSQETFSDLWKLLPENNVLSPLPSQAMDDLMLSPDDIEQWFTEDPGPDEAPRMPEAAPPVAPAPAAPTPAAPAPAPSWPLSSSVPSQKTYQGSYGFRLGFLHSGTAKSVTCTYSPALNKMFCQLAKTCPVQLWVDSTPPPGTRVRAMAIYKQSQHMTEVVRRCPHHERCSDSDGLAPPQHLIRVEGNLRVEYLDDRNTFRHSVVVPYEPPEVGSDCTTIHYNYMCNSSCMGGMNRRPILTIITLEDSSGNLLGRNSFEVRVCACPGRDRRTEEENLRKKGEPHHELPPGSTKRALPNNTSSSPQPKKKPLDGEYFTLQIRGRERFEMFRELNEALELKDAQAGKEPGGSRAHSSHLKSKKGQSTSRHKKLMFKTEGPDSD
Chain of Nuclear respiratory factor 1 (Homo sapiens) (Q16656 whole entry, looked up, the tested form may be a part): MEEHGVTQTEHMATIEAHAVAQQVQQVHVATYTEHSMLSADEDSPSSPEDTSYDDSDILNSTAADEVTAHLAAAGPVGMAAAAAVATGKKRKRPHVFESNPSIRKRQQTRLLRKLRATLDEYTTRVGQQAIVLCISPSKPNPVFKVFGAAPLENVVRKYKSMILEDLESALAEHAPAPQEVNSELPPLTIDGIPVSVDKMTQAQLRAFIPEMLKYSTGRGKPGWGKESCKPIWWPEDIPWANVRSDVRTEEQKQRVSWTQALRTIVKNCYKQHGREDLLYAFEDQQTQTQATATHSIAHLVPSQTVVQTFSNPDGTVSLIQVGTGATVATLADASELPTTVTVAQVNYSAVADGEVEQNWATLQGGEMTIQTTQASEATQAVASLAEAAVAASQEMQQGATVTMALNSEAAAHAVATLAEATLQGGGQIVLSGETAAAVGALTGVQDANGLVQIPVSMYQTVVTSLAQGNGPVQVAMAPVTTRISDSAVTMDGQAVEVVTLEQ
Chain of Oxysterols receptor LXR-beta (Homo sapiens) (P55055 whole entry, looked up, the tested form may be a part): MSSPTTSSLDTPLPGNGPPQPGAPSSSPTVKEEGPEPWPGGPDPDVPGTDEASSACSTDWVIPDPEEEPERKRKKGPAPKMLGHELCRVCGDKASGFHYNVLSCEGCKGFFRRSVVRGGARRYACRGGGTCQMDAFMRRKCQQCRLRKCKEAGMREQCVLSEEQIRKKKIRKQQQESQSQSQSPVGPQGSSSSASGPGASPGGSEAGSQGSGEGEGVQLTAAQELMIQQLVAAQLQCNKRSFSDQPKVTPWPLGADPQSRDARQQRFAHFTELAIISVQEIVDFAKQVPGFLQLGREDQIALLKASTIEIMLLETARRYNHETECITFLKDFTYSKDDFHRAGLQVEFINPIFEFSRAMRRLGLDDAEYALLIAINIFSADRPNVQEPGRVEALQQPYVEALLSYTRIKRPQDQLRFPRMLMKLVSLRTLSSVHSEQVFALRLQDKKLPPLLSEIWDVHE

O=C(O)CCC(F)(F)C(F)(F)C(F)(F)C(F)(F)C(F)(F)C(F)(F)C(F)(F)F
active: [11] 94.9 µM | [13] 204 µM
not listed: [4] | [18] | [19]
inactive: all other assays above

O=S(=O)(O)CCC(F)(F)C(F)(F)C(F)(F)C(F)(F)C(F)(F)C(F)(F)C(F)(F)C(F)(F)F
active: [2] 40 µM | [11] 91.8 µM
not listed: [4] | [18] | [19]
inactive: all other assays above

NC(=O)C(F)(F)C(F)(F)C(F)(F)C(F)(F)C(F)(F)C(F)(F)C(F)(F)F
not listed: [4] | [9] | [19]
inactive: all other assays above

CC(=O)C=O
not listed: [4] | [5] | [14] | [15] | [16] | [17] | [19]
inactive: all other assays above

CCOC(OCC)OCC
not listed: [3] | [11] | [15] | [16] | [17]
inactive: all other assays above

CCc1ccc(C)nc1
not listed: [4] | [14] | [15] | [16] | [17]
inactive: all other assays above

CCN(CC)c1ccc2c(c1)Oc1cc(N(CC)CC)ccc1C21OC(=O)c2ccccc21
active: [11] 34.8 µM | [15] 2.97 µM | [16] 11.2 µM
not listed: [3] | [4] | [9] | [14] | [19]
inactive: all other assays above

CO[Si](CCCOCC1CO1)(OC)OC (stereo unspecified)
active: [11] 73.2 µM
not listed: [2] | [3] | [9] | [15] | [16] | [17] | [18]
inactive: all other assays above

COC(=O)c1ccc(C=O)cc1
not listed: [3] | [14] | [15] | [16] | [17] | [18] | [19]
inactive: all other assays above

Oc1ccc(C2(c3ccc(O)c(C4CCCCC4)c3)CCCCC2)cc1C1CCCCC1
active: [6] 51.3 µM | [8] 8.18 µM
not listed: [3] | [4] | [11] | [14] | [15] | [16] | [17]
inactive: all other assays above

Cc1cccc(C)n1
not listed: [2] | [4] | [9] | [14] | [15] | [16] | [17]
inactive: all other assays above

CCCC(=O)OCC(COC(=O)CCC)OC(=O)CCC
active: [10] 44.7 µM | [13] 89.1 µM
not listed: [3] | [4] | [5] | [11] | [15] | [16] | [17]
inactive: all other assays above

O=S(=O)(O)c1ccc(Cl)cc1
not listed: [2] | [10] | [15] | [16] | [17]
inactive: all other assays above

OC(O)C(F)(F)C(F)(F)F
active: [10] 127 µM | [11] 93.6 µM | [13] 121 µM
not listed: [3] | [4] | [5] | [9] | [19]
inactive: all other assays above

CC(C)(C)c1cc(Cc2cc(C(C)(C)C)c(O)c(C(C)(C)C)c2)cc(C(C)(C)C)c1O
inactive: [1] | [2] | [5] | [14] | [6] | [7] | [8] | [10] | [12]

CC(=O)CCC(C)C
inactive: [1] | [4] | [6] | [7] | [8] | [9] | [10] | [11] | [12] | [13]

CCC/C=C/CO
not listed: [3] | [4] | [10] | [11] | [15] | [16] | [17] | [18]
inactive: all other assays above

OCCC(O)CO (stereo unspecified)
inactive: [1] | [2] | [6] | [7] | [8] | [9] | [10] | [11] | [12] | [13]

CC(C)=CCCC(C)O (stereo unspecified)
not listed: [3] | [4] | [5] | [14] | [15] | [16] | [17] | [19]
inactive: all other assays above

OCC1CCCO1 (stereo unspecified)
not listed: [2] | [9] | [14] | [15] | [16] | [17] | [19]
inactive: all other assays above

CC(C)CCCC(C)CCO (stereo unspecified)
active: [15] 36.4 µM | [16] 26.7 µM | [17] 33.9 µM
not listed: [3] | [9] | [18] | [19]
inactive: all other assays above
